# In PubChem BioAssay (NCI):
# Several values for one entry are separate records, joined by “and”; a condition that tells them apart may be missing. Equal values may be shown once. The panel holds about 79,000 compounds, 15% with a hit somewhere; the sample as a whole holds those more often. Unmarked numbers belong to inactive results. Activity calls are given as the source filed them. No stated cut-off is given here; in the data, active means growth inhibition above about 70%; inactive means the rest.
# Tests used:
# [1] = NCI Yeast Anticancer Drug Screen. Data for the rad50 strain (AID 155);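 further: 0% = growth of vehicle-only cultures of the same strain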; conditions: S. cerevisiae rad50 strain growth inhibition, hits give high values; at 50.0 µM unless noted
# How it was run: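 Growth of the mutant yeast was measured after compound exposure and referenced to vehicle-treated cultures.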
# [2] = NCI Yeast Anticancer Drug Screen. Data for the mec2-1 strain (AID 157); conditions: S. cerevisiae mec2-1 strain, hits give high values; at 50.0 µM unless noted
# How it was run: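 Cells of the genetically defined mec2-1 yeast strain are incubated with test compound. Inhibition of growth is calculated against vehicle-treated controls.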
# [3] = NCI Yeast Anticancer Drug Screen. Data for the sgs1 mgt1 strain (AID 161);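 further: 0% = growth of cultures given vehicle only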; conditions: S. cerevisiae sgs1 mgt1 strain, hits give high values; at 50.0 µM unless noted
# How it was run: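 Mutant yeast exposed to compound; growth scored against vehicle-only wells.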
# [4] = NCI Yeast Anticancer Drug Screen. Data for the cln2 rad14 strain (AID 165);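 further: 0% = growth equal to vehicle treated cultures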; conditions: S. cerevisiae cln2 rad14 strain, hits give high values; at 50.0 µM unless noted
# How it was run: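 The screen exposed genetically defined yeast (cln2 rad14) to test compounds and scored growth inhibition relative to vehicle-treated controls.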
# [5] = NCI Yeast Anticancer Drug Screen. Data for the bub3 strain (AID 167); conditions: S. cerevisiae bub3 mutant strain, hits give high values; at 50.0 µM unless noted
# How it was run: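 Whole-cell yeast assay. The mutant strain was incubated with compounds, and growth inhibition was determined by comparison with vehicle-treated cells.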
# [6] = NCI Yeast Anticancer Drug Screen. Data for the mlh1 rad18 strain (AID 175); conditions: S. cerevisiae mlh1 rad18 strain growth inhibition, hits give high values; at 50.0 µM unless noted
# How it was run: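 Compound-treated yeast growth, normalised to vehicle controls. Strain bears defined DNA repair mutations.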
Structure (SMILES),growth inhibition [1],growth inhibition [2],growth inhibition [3],growth inhibition [4],growth inhibition [5],growth inhibition [6]
CCOC(=O)N1C(=O)C2C3C=CC(C2C1=O)C1C2C(=O)N(C(=O)OCC)C(=O)C2C31 (stereo not given),1.4%,-3.15%,-37.4%,-0.55%,-19.9%,-37.6%
O=S(=O)(O)c1ccc2c(ccc3ccccc32)c1,-18.4% and -3.8%,-0.25% and -18.4%,-2.9% and -14.2%,-0.9% and 21.6%,1.35% and 28.1%,5.7% and -23.1%
CN(C)C(=S)/N=c1\ssc(=S)n1Cc1cccnc1,-20.6%,-14.4%,5.5%,22.9%,-13.7%,-62.8%
O=[N+]([O-])c1ccccc1/C=C/c1ccccn1,2.4%,2.35%,-3.55%,20%,41.3%,21.1%
C[N+](C)(C)CC(O)C[N+](C)(C)C,12.1%,6.15%,3.6%,-42.1%,-3.5%,22.7%
COc1ccc2nc3cccc([N+](=O)[O-])c3c(NC(C)CN(C)C)c2c1 (stereo not given),52%,35.9%,54.1%,64.3%,26.4%,42.9%
CC(C)CCO/N=C(\N)N=C(N)N,-17.4%,-5.8%,14.3%,2.7%,-1.75%,-1.9%
CC1=C(N2CCOCC2)C(N2CCOCC2)C(C)C1=O (stereo not given),16.8%,-5.25%,-4.8%,13.7%,9.1%,3%
CC12CCC(CC1(Cl)Cl)C2 (stereo not given),9.75%,-5.8%,21.1%,14.3%,4.7%,26.9%
COc1ccc(NC(=O)CC(=O)N2N=C(N3c4ccccc4Sc4ccccc43)CC2c2ccccc2)cc1 (stereo not given),8.65%,-4.1%,0.8%,14.2%,4.8%,-3.6%
CCCCCCSC(=O)NC(C)=O,-10.3%,-0.95%,1.4%,-86%,-18.9%,0%
O=C(Nc1ccc(Nc2ccc3c(c2)C(=O)c2ccccc2C3=O)c2c1C(=O)c1ccccc1C2=O)c1ccccc1,-35.7%,-15.2%,-15.3%,-36.7%,-15.2%,-25.6%
O=C(O)Cc1ccc(-c2cn3c(n2)sc2ccccc23)cc1,58.1%,22.3%,0.05%,5.45%,24.8%,16.4%
Cc1ccc(NP(=O)(Nc2ccc(C)cc2)c2ccc([N+](=O)[O-])cc2)cc1,93.2% (active),94.2% (active),92.7% (active),92.1% (active),85.3% (active),95.6% (active)
O=C(CCN1C(=O)c2ccccc2C1=O)Nc1c(I)cc(I)c(C(=O)O)c1I,-4.6%,-11.7%,-20.6%,-20.2%,8.65%,6.8%
CN(C)/C=N/NC(=O)/C(C#N)=C/N(C)C,-26.1%,2.3%,-8.15%,-24.8%,-45.1%,-42.9%
Oc1ccc(C(O)CN2CCCC2)cc1O (stereo not given),-15.7%,10.9%,-0.1%,-36.1%,2.7%,-15.3%
CC(=O)NC1C(OCc2ccccc2)OC(CO)C(O)C1OC(C)C(=O)N[C@@H](C)C(=O)N[C@H](CCC(=O)OCCNc1c2ccccc2nc2cccc([N+](=O)[O-])c12)C(N)=O (stereo not given in full),87.2% (active),90.8% (active),90.4% (active),90.5% (active),88.7% (active),86.8% (active)
CC(=O)CC(=O)Nc1ccc2ccccc2c1,-1.9%,-12%,-8.3%,-36.4%,-37.9%,-14.6%
CC(O)C(O)C(O)C(O)c1nc2ccccc2[nH]1 (stereo not given),-18.4%,-3.35%,-20.6%,-37%,4.35%,9.9%

Structure (SMILES),growth inhibition [1],growth inhibition [2],growth inhibition [3],growth inhibition [4],growth inhibition [5],growth inhibition [6]
CC1=N[C@@H](C(=O)NCC(N)=O)Cc2c1[nH]c1ccccc21,11.7%,10.1%,8.65%,-7.85%,-4.25%,4.4%
Cc1cc(Cl)ccc1NC(=O)Oc1ccc(C#N)cc1,-13.8%,-18.4%,-25.2%,-10.6%,-17.1%,-19.4%
Cc1[nH]n(C(N)=S)c(=O)c1N=Nc1ccc([N+](=O)[O-])cc1Cl,57.8%,6%,66.2%,-46.5%,1.5%,53.2%
CC(C)COC(c1ccccc1)c1ccccc1,-9.5%,-9.75%,5.15%,18.8%,-12.8%,-4.75%
O=C1/C(=C/c2cccnc2)SC(=S)N1Cc1ccco1,2.7%,-21.1%,-8.85%,40%,-6.45%,1.45%
O=c1cc2ccc(Cl)cc2n[nH]1,8.1%,2.7%,2.05%,-33.4%,-14.3%,4.5%
CCN(CCO)C(=O)Nc1ccc(Cl)cc1,-6.1%,-31.6%,11.1%,8.6%,0.55%,-7.65%
O=C1/C(=C/c2cccc(Cl)c2)CCCc2ccccc21,21.9%,13.8%,33.2%,11.3%,62.5%,44.4%
O=C(CC(CC(=O)C(c1ccccc1)c1ccccc1)c1ccccc1)C(c1ccccc1)c1ccccc1,45.9%,18%,61.9%,-0.6%,-8.3%,29.6%
S=c1[nH]nc(-c2ccccc2Cl)o1,-47.9%,-17.7%,-47.8%,-21.2%,-4.75%,-66.2%
CCC(c1cccc(C(=O)O)c1)C(C(C)=O)c1ccc(O)cc1 (stereo not given),0.8%,-20.5%,-6.1%,-22.5%,4%,-5.05%
COC(=O)/C=C(/Sc1nc(Cl)c(Cl)nc1N)C(=O)OC (tested in a mixture with another compound),-15.1%,-6.25%,10.7%,-4.3%,-29.5%,-24.6%
c1ccc2c(c1)ncn2Sn1cnc2ccccc21,1.8% and 2.7%,16.9% and -0.1%,3.8% and -3.35%,-12.4% and 15.5%,2.95% and 11.1%,6.9% and 20.9%
O=C1c2ccccc2C(=O)C1c1ccc2ccccc2n1,7.85%,-7.95%,3.35%,2.6%,7.05%,-7.95%
O=C1C(N2CCCCC2)=C(c2ccccc2)c2ccccc21,5.1%,7.5%,-3.6%,-28.9%,17.1%,-10.2%
N#CCc1cccc(Cl)c1Cl (tested in a mixture with another compound),6.8%,-15.3%,3.55%,-22.4%,14.4%,-7.55%
CCOC(=O)/C(C#N)=C/c1cccc([N+](=O)[O-])c1,4.9%,4.8%,7.05%,-11.6%,34.1%,31.2%
COC(=O)CCn1cnc2c(SC)ncnc21,-27.2%,16.2%,-44%,21.5%,19.2%,-12.7%
CCOc1ccccc1NC(=O)/C(=N\NC(C)(C)C)C1C(=O)Nc2ccccc2S1=O (stereo not given),-4.3%,-27.9%,-9.85%,9.2%,-6.9%,10.1%
O=C(Nc1cc(Cl)c(Cl)cc1Cl)C(=O)C(C(=O)c1ccccc1)C1OC(=O)c2ccccc21 (stereo not given),-18.6%,-34.8%,-25.1%,-0.5%,-10.2%,-10.3%
